Screens from PubChem.
NSD2 HMT inh – NSD2 (human) methyltransferase inhibition. 310,000 compounds, 0.54% hits. NSD2 peptide methylation, AlphaScreen, 120 min. inhibition, % at 12.5 µM; in the data active = inhibition above about 50%
Target sequence (O96028 whole entry, looked up): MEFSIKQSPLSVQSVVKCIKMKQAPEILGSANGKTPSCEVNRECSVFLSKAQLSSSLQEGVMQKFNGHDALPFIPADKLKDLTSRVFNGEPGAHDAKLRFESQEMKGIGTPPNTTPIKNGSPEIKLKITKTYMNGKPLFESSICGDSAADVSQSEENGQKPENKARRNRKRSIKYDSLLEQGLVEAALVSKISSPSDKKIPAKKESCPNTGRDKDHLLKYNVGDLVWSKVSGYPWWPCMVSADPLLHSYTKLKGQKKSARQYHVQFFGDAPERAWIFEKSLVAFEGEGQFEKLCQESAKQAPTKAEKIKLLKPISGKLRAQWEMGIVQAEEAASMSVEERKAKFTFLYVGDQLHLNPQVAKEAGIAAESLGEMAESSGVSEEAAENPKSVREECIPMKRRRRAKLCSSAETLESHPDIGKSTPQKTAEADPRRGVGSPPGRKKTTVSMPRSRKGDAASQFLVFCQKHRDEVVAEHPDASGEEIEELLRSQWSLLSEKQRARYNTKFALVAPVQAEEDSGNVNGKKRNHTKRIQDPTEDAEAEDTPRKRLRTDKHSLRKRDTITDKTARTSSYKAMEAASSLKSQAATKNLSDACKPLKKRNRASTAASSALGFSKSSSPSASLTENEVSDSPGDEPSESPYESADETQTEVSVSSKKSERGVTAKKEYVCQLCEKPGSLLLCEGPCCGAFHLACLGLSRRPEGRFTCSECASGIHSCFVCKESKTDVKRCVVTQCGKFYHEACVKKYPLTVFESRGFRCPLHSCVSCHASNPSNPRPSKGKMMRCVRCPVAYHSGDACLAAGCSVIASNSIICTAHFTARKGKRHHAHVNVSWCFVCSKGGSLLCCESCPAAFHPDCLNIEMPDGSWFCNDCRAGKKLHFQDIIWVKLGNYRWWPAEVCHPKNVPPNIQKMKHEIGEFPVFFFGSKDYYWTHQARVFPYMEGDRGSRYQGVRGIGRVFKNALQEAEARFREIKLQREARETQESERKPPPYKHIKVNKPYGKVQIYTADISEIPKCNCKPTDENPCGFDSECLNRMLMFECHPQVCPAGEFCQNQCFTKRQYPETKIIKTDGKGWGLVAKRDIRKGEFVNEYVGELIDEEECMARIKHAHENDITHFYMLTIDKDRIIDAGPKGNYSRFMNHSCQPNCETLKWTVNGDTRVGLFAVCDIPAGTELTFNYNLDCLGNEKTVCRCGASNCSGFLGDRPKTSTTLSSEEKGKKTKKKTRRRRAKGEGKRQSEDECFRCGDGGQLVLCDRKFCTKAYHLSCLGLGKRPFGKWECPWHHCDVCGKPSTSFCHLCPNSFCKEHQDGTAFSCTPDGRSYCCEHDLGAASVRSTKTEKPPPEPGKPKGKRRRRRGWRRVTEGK
Casp6 inh – caspase-6 (human) enzyme inhibition; P55212; purified caspase-6, Z-VEID-R110 cleavage fluorescence; inhibition, % at 12.5 µM; 350,000 compounds, 0.53% hits;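 active = mean inhibition across replicates at least about 35%, with every replicate also reaching that limit, limit read from the data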;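 note: 0% = median of neutral control wells and 100% = no fluorescence left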
Ecoli rRNA inh – inhibitors of bacterial rRNA selective over humanized ribosomes. E. coli WT GFP vs humanized-ribosome RFP mutants, fluorescence, 24 h; stronger effect = lower value; DMSO median 0, no signal -100. 350,000 compounds, 1.6% hits. GFP signal change (wild-type ribosome), % (no concentration beside the values);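 active = significant combined selectivity score with lowered wild-type GFP, culture density cut under 30%, mutant RFP and density less affected; inactive = any of these conditions unmet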
RAD52 inh – RAD52 (human) annealing inhibition; AID 651710; recombinant RAD52 DNA annealing, FRET fluorescence; inhibition, % at 18.7 µM; P43351; 360,000 compounds, 0.46% hits;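 active = every replicate showing at least 50% inhibition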
MLL AF4-AF9 inh – inhibitors of human MLL-AF4/AF9 interaction. P42568. AID 651704. 350,000 compounds, 0.47% hits. inhibition, % at 10 µM. AlphaScreen, biotin-AF4 peptide binding to FLAG-AF9;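 active = every replicate reaching a set inhibition limit, whatever the replicate mean, cut at about 25% in these data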;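 note: 0% = plate neutral control median and 100% = total signal loss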
Starred values were filed as active, the others as inactive; u = inconclusive; x = not tested or not shown. Shown are actives, neighbours in structure and some others; about 2.5% of the full set was active somewhere.

SMILES	NSD2 HMT inh	Casp6 inh	Ecoli rRNA inh	RAD52 inh	MLL AF4-AF9 inh
COc1ccc(C(=O)OCC(=O)c2ccc[nH]2)c(OC)c1	-1	43*	1	-15	-3
O=C(COc1ccc2ccccc2c1Br)N1CCCC1	0	4	-26*	-1	-6
O=C(Nc1nc2c(F)cccc2s1)c1ccc([N+](=O)[O-])o1	x	-1	3	0	u
O=C(N/N=C/c1ccc(O)cc1)c1cc(C23CC4CC(CC(C4)C2)C3)[nH]n1	1	6	-32*	-6	0
O=C(NC1CCC1)[C@H]1[C@H](CO)[C@H]2Cn3c(ccc(-c4ccncc4)c3=O)[C@@H]1N2Cc1cocn1	x	0	4	-3	-1
CSc1nsc(SCC(=O)Nc2cccc(C(=O)O)c2)n1	-2	-1	-2	-14	-8
CCc1ccc(-n2c(SCC(=O)NC3CCS(=O)(=O)C3)nc3ccccc3c2=O)cc1 (centres undefined)	0	45*	-7	-6	0
CO[C@@H]1CN(C)C(=O)c2ccc(NC(C)=O)cc2OC[C@@H](C)N(C(=O)C2CC2)C[C@H]1C	x	-2	4	-5	-2
Cc1ccc(S(=O)(=O)N(C)C[C@H]2Oc3ccc(NS(=O)(=O)c4ccccc4)cc3C(=O)N([C@@H](C)CO)C[C@H]2C)cc1	x	-2	-3	-25	-1
COc1cc(C(=O)NC(CCSC)C(=O)OCc2cc([N+](=O)[O-])cc3c2OCOC3)cc(OC)c1OC (centres undefined)	2	36*	21	-23	-3
Cn1c(SCC(=O)N2CCN(S(=O)(=O)c3ccccc3)CC2)nc2ccccc21	-3	1	-1	-12	6
O=C(CCc1ccccc1)N/N=C/c1cc(Br)ccc1O	2	1	-16*	-7	5
C[C@@H]1CN([C@@H](C)CO)C(=O)CCCn2cc(nn2)CO[C@H]1CN(C)Cc1ccc(-c2ccccc2)cc1	x	-3	-1	-8	1
CC(C)NC(=O)Nc1ccc2c(c1)C(=O)N(C)[C@@H]1CC[C@H](CC(=O)NCC(F)(F)F)O[C@@H]1CO2	x	x	2	x	x
CCN(CC)CCCNC(=S)N1CCN(c2nc(-c3ccccc3)cs2)CC1	28	-18	-22*	21	19
CCOC(=O)C(=CNc1ccc(C(F)(F)F)cc1)C(=O)OCC	-3	0	-23*	-18	-2
O=C(Cc1ccc(Cl)cc1)NCCc1ccc(F)cc1	-2	1	-24*	-13	-4
CN1C(=O)c2cc(NS(C)(=O)=O)ccc2OC[C@@H]2O[C@@H](CC(=O)O)CC[C@H]21	x	-2	0	5	-3
S=C(c1ccc(-c2cccc(Cl)c2)o1)N1CCCCC1	7	-2	-29*	-6	19
O=C(O)C[C@H]1CC[C@H]2[C@@H](COC[C@H](O)CN2S(=O)(=O)c2ccc(Oc3ccccc3)cc2)O1	x	40*	-3	-5	2
COc1cccc(/C=N\NC(=O)Cn2nnc3ccccc32)c1O	-1	-13	-20*	-14	-2
CCCCN1C(=O)/C(=C2\SC(N3CCCCC3)=NC2=O)c2ccccc21	13	x	x	x	x
CCNC(=O)C[C@@H]1CC[C@@H](NS(=O)(=O)c2ccc(F)cc2)[C@@H](CO)O1	x	0	0	2	-1
CO[C@@H]1CN(C)C(=O)c2ccc(NC(=O)c3ccc4c(c3)OCO4)cc2OC[C@H](C)N(CCC(F)(F)F)C[C@H]1C	x	-2	-7	1	5
Cc1ccc(NS(=O)(=O)c2cccc3nsnc23)cc1	2	2	-7	-19	2
SMILES	NSD2 HMT inh	Casp6 inh	Ecoli rRNA inh	RAD52 inh	MLL AF4-AF9 inh
O=C(COC(=O)c1cccc(OC(F)F)c1)Nc1cccc(S(=O)(=O)N2CCCC2)c1	-1	60*	-12	-9	0
COCC(=O)Nc1ccc2c(c1)C(=O)N(C)C[C@@H](OC)[C@H](C)CN[C@@H](C)CO2	x	x	2	x	x
CCOC(=O)c1sc(N2C(=O)C(O)=C(C(=O)c3ccco3)C2c2ccc([N+](=O)[O-])cc2)nc1C (centres undefined)	-1	11	-18*	-27	5
Cc1noc(C)c1NC(=O)N(C)C[C@H]1Oc2ccc(NC(=O)CCC(F)(F)F)cc2CC(=O)N([C@H](C)CO)C[C@H]1C	x	-1	1	9	-1
Cc1cc(C)n(CCNC(=O)C2CCC(=O)N(Cc3ccc(Cl)cc3)C2)n1 (centres undefined)	-1	63*	7	-2	-1
C[C@@H]1CN([C@H](C)CO)C(=O)c2cc(C#CCN(C)C)cnc2O[C@H]1CN(C)Cc1ccc(-c2ccccc2)cc1	x	1	1	-1	27*
COc1ccccc1NC(=O)N1CC[C@@H]2[C@H]1c1cc(-c3ccccc3)ccc1N(C)[C@@H]2CO	x	0	-8	52*	0
Cc1ccc(Cn2nnc3c(=O)n(CC(=O)N4CCN(c5ccccc5)CC4)cnc32)cc1	1	2	-25*	-5	1
COc1ccc2c3c([nH]c2c1)[C@@H](CO)N(C(C)=O)CC31CCN(C(=O)c2ccc3c(c2)OCO3)CC1	x	-1	2	-2	25*
CC(=O)N1CC2(C1)[C@@H](c1ccccc1)[C@H](CO)N2C(=O)Cc1ccccc1	x	0	7	-3	u
Cc1ncc(CN2CCCC(C(=O)Nc3ccc(-c4ccco4)cc3)C2)cn1 (centres undefined)	9	0	4	-25	40*
C[C@@H]1CCCCO[C@H](CN(C)C(=O)Nc2ccc(F)cc2)[C@H](C)CN([C@@H](C)CO)C(=O)c2cc(NC(=O)Cc3ccccc3)ccc2O1	x	1	0	-33	-1
COc1cc(C(CCN2CCOCC2)c2c(OC)cc(OC)c3c2OC(=O)CC3c2ccc(N(C)C)cc2)cc(OC)c1OC (centres undefined)	x	-2	-9	-8	49*
O=C(CN1CCCCCC1)Nc1ccccc1Oc1ccccc1	-5	-4	-41*	-13	-1
Cc1cc(C(=O)COC(=O)c2cc(Cl)c(O)c(Cl)c2)c(C)n1C	9	58*	x	-5	-4
COc1ccccc1-c1ccc(SCc2cccc(F)c2)nn1	-3	5	-30*	-38	-4
CN(C)c1cccc(/C=C(\C#N)c2ccccc2)c1	5	-6	-23	-19	26*
CCN(C[C@@H]1[C@@H](c2ccc(-c3ccccc3)cc2)[C@@H](CO)N1CC1CC1)C(C)=O	x	x	2	x	x
COc1ccc(-c2nc(C(=O)O)cs2)cc1OC	-2	1	3	-11	1
NNC(=O)c1cc2cc(OC(F)(F)F)ccc2[nH]1	0	0	-25	-11	-4
Cc1cc(C)c(NC(=O)COC(=O)c2cccc3c2C(=O)c2ccccc2C3=O)c(C)c1	1	x	x	x	x
C[C@@H]1CN([C@H](C)CO)C(=O)Cc2cc(NS(=O)(=O)c3cccs3)ccc2O[C@@H]1CN(C)S(=O)(=O)c1ccc(F)cc1	x	1	-2	1	-3
COc1ccc(/C=N/NC(=O)c2cccnc2)cc1CN1CCCc2ccccc21	5	0	-28*	-6	22
Fc1cccc(CN2[C@@H]3CNC[C@H]2C3c2ccc(-c3ccccc3)cc2)c1 (some centres undefined)	x	x	-2	31	x
O=C(COC(=O)c1ccccc1OCc1ccccc1Cl)NC1CCS(=O)(=O)C1 (centres undefined)	0	61*	-16	-7	-5
CNC[C@@H]1Oc2c(NC(=O)Nc3c(C)noc3C)cccc2C(=O)N([C@@H](C)CO)C[C@H]1C	x	1	2	-9	-3
